# Results taken from PubChem BioAssay (NCI).
# Compounds without any hit were thinned out: in the full panel of roughly 83,000, 20% have a hit.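 Method: cells in 96-well plates; compound added at one concentration; 48 h incubation; percent growth measured; values under 10 scored active.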 Unmarked numbers belong to inactive results. Activity calls are given as the source filed them.
# What was measured:
# Assay in all cases: NCI-60 one-dose screen, 48 h (100 = growth as untreated, 0 = no growth, -100 = all killed)
# SR leukemia = conditions: 10 µM unless noted
# RPMI-8226 leukemia = conditions: 10 µM unless noted
# OVCAR-8 ovarian = conditions: 10 µM unless noted
# OVCAR-5 ovarian = conditions: 10 µM unless noted
# OVCAR-4 ovarian = conditions: 10 µM unless noted
# SK-OV-3 ovarian = conditions: 10 µM unless noted
# IGROV1 ovarian = conditions: 10 µM unless noted
# OVCAR-3 ovarian = conditions: 10 µM unless noted
# HS 578T breast = conditions: 10 µM
# NCI/ADR-RES ovarian = conditions: 10 µM unless noted
Structure (SMILES),growth (SR leukemia),growth (RPMI-8226 leukemia),growth (OVCAR-8 ovarian),growth (OVCAR-5 ovarian),growth (OVCAR-4 ovarian),growth (SK-OV-3 ovarian),growth (IGROV1 ovarian),growth (OVCAR-3 ovarian),growth (HS 578T breast),growth (NCI/ADR-RES ovarian)
COc1cc(-c2nc(C(=O)NCC(=O)O)nn2-c2ccc(Cl)cc2)cc(OC)c1OC,106%,99%,102%,105%,105%,98.7%,105%,107%,106%,105%
C=CCCCOC1[C@H](OCc2ccccc2)C(OCc2ccccc2)C(OC)O[C@@H]1CNC(=O)c1cccc(I)c1 (stereo not given in full),26.7%,8.34% (active),51.8%,69%,22.6%,45.5%,43.2%,50.1%,79.7%,25.9%
CN1CCN(CCCOc2cccc3nc(Nc4ccc(Cl)c(C(F)(F)F)c4)ccc23)CC1,-33.3% (active),10.6%,13.9%,17.9%,42.1%,52.5%,55.4%,-4.07% (active),32.6%,-0.603% (active)
CC(C)(C)C(=O)OCOP(=O)(OCOC(=O)C(C)(C)C)C1CCCN(OC(=O)c2ccccc2)C1=O (stereo not given),7.15% (active),-30.8% (active),7.36% (active),65.5%,31.9%,20.6%,5.28% (active),7.34% (active),8% (active),3.76% (active)
C=CC[n+]1c(/C=C/C=C2\N(C)c3ccccc3C2(C)C)sc2ccc(OC)cc21,11.7%,1.33% (active),12.2%,22.4%,25.1%,-13.8% (active),40.9%,13.3%,53.6%,71.7%
O=c1[nH]c(N2CCOCC2)nc2scc(-c3ccccc3)c12,102%,97.7%,96.2%,104%,101%,88%,101%,110%,102%,98.1%
CCN(CC)CCOc1ccc(/C(=C(\C)c2ccc(Cl)cc2)c2ccc(Cl)cc2)cc1,0.594% (active),14.5%,82.7%,80.2%,78.8%,103%,80%,83%,77.5%,81.5%
CCN(CCN(C)C)C(=O)CNCc1cc(C(N)=O)ccn1,93%,96.1%,89.9%,101%,109%,96.4%,109%,119%,108%,104%
CC(C)c1ccc(/C=N/Nc2nc3ccccc3s2)cc1,89.9%,88.4%,87.5%,102%,81.4%,89.4%,70%,88.7%,92.8%,92.6%
C[C@@H](C[C@H](CCO)c1cc(C(F)(F)F)cc(C(F)(F)F)c1)c1ccc2ccccc2c1,30.6%,79.3%,102%,106%,94.6%,98.3%,75.3%,81%,106%,85.3%
CCCCCCCC(=O)SCC/C=C/[C@@H]1CC(=O)NCc2cccc(n2)C2=N[C@@](C)(CS2)C(=O)N[C@@H](C(C)C)C(=O)N1,18.9%,17.1%,32.1%,25.5%,34.4%,10.3%,26%,22%,26.2%,86.7%
Cc1cc2c(-c3nc4ccccn4c3N)c(O)c(O)cc2c(O)c1-c1c(C)cc2c(-c3nc4ccccn4c3N)c(O)c(O)cc2c1O,26.9%,9.18% (active),19.9%,36.7%,33.7%,-10.4% (active),28.9%,26.5%,37.6%,26.4%
CCN(CC)Cc1cc(Nc2cc(C(F)(F)F)c(C#N)c3nc4ccccc4n23)ccc1O,12.8%,0.326% (active),9.84% (active),31%,14.2%,-10.8% (active),28.9%,10.9%,22.8%,6.79% (active)
COc1cc2cc(NCc3ccc(F)cc3)nc(C)c2cc1OC,22.2%,14.2%,51%,53.4%,96.7%,75.3%,59.1%,68.2%,75.8%,44.4%
N#Cc1cc2[nH]c3ccc(OC(F)(F)F)cc3c2oc1=O,26.2%,89.1%,86.8%,118%,73.7%,62.5%,78.9%,67.1%,86.2%,70.9%
N#Cc1c(-c2ccc(C(F)(F)F)cc2)c(F)c(NCCC2CCC(O)C2)n2c1nc1ccccc12 (stereo not given),9.1% (active),49.5%,45.4%,88.7%,69.9%,43.2%,50.2%,79.9%,86.8%,37.9%
N#Cc1c(C(F)(F)F)cc(Nc2ccc3nc(NCCN4CCCC4)oc3c2)n2c1nc1ccccc12,0.701% (active),44.6%,65.7%,137%,64.2%,89.9%,79.6%,91.6%,100%,86.5%
CCCCCC(=O)OCc1ccc(Cl)c(Cl)c1,97.5%,104%,103%,108%,105%,107%,106%,106%,103%,102%
NC1=Nc2ccccc2N(O)N1,105%,107%,104%,92.4%,99.8%,90.9%,105%,111%,97.3%,103%
Cc1ccc(-[n+]2c3cc(N)c(C)cc3nc3cc(C)c(Nc4ccccc4)cc32)cc1,-39.1% (active),-36.5% (active),-6.17% (active),-61.3% (active),-38.7% (active),-90.4% (active),-59.5% (active),-97.4% (active),18.8%,-21.8% (active)
Cc1ccc(-c2nc3ccc(Cl)cn3c2NC2CCCCC2)o1,54.3%,51.1%,92.7%,108%,71%,72.1%,62.1%,89.7%,88.2%,86.2%
Cc1cc(N(CCNc2ccnc3cc(Cl)ccc23)Cc2ccc3c(c2)OCO3)nc(N2CCCC2)n1,-46.7% (active),-27.3% (active),7.4% (active),20.6%,-44.9% (active),40.9%,-14.4% (active),-30.7% (active),6.29% (active),31.1%
CNC(=O)c1cnc(C)nc1-c1cc(C(C)(C)C)c(O)c(C(C)(C)C)c1,85%,77.8%,105%,102%,89.7%,97.5%,103%,116%,106%,110%
COc1ccc(-c2nc(N)ncc2Oc2ccccc2OC)c(O)c1,27.9%,25.7%,35.6%,60.2%,75.7%,24.8%,48.7%,-4.77% (active),36.2%,17.9%
CC(C)OP(=O)(CCC(=O)c1c[nH]c2ccccc12)OC(C)C,100%,73.5%,91.8%,107%,105%,89%,106%,106%,86.6%,103%
CC(C)[C@@H]1CC[C@]2(CO2)[C@@H]2C(=O)OCC(C(=O)O)=C[C@H]21,-4.75% (active),-34.6% (active),4.64% (active),22%,12.7%,15.7%,5.4% (active),5.83% (active),-5.29% (active),-12.1% (active)
O=S1(=O)OC(c2cc(Cl)c(O)c(Br)c2)(c2cc(Cl)c(O)c(Br)c2)c2ccccc21,92.4%,102%,89.8%,100%,101%,109%,95.6%,115%,94.1%,102%
